# An excerpt weighted towards active compounds, which were near 5.7% of everything screened.
# DAX1 inh-1 – DAX1 (NR0B1) inhibitors, primary screen, cell-based, HEK293, Gal4-DAX1, luciferase luminescence. Nuclear receptor subfamily 0 group B member 1 (Homo sapiens), P51843. HEK293 Gal4-DAX1 luciferase reporter. inhibition, % at 6.75 µM. 340,000 compounds, 0.99% hits;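 active = inhibition above the mean over all tested compounds plus 3 SD, cut at about 4.2% in these data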;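 also: 0% = DAX1-transfected cells with DMSO and 100% = empty-vector control cells with DMSO; inhibition shows as a rise in luminescence from relieved DAX1 repression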
# Target sequence (P51843 207-470 limits assumed): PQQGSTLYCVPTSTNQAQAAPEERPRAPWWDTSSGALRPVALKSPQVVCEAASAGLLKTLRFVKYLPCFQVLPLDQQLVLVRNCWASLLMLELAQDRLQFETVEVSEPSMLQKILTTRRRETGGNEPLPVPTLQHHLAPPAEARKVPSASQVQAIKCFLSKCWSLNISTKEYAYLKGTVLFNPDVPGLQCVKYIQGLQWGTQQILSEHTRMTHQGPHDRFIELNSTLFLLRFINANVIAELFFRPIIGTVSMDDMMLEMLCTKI
# DAX1 inh-2 – DAX1 (NR0B1) inhibitors on StAR promoter, primary screen, cell-based, luminescence, SF-1 (NR5A1), full-length DAX-1; inhibition, % at 6.8 µM; 370,000 compounds, 1.1% hits; HEK293T StAR-luciferase reporter, SF-1/DAX-1 repression relief;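 active = inhibition above the mean over all tested compounds plus 3 SD, cut at about 3.6% in these data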;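 also: 0% = DAX-1 cells with DMSO and 100% = cells lacking DAX-1 with DMSO; higher inhibition means more luminescence from relief of DAX-1 repression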
# hcDAF12 agonist – H. contortus DAF-12 nuclear receptor activators, primary screen, cell-based, luminescence, HEK293, lit1-tk-luc reporter; activation, % at 6.8 µM; 370,000 compounds, 1.4% hits; HEK293 hcDAF-12 lit1-tk-luc reporter; 0% DMSO, 100% Δ7-dafachronic acid;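 active = activation above the mean of all tested compounds plus 3 SD, cut at about 5.5% in these data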;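 also: 100% = response to 3 µM Δ7-dafachronic acid high control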
# ssDAF12 agonist – S. stercoralis DAF-12 nuclear receptor activators, primary screen, cell-based, luminescence, HEK293, GRIP1 co-expression, lit1-tk-luc; activation, % at 6.8 µM; Nuclear hormone receptor DAF-12 (Strongyloides stercoralis); 370,000 compounds, 1% hits; HEK293 ssDAF-12/GRIP1 lit1-tk-luc reporter; % of 3 µM dafachronic acid response;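 active = activation above the mean over all tested compounds plus 3 SD, cut at about 0.9% in these data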;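 also: 0% = DMSO-only wells and 100% = 3 µM delta7-dafachronic acid wells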
# AHR act – AHR activators, primary screen, cell-based, luminescence, luciferase reporter, human | Aryl hydrocarbon receptor (Homo sapiens), P35869 | AHR-responsive luciferase reporter cells | activation, % at 5 µM | 320,000 compounds, 2.5% hits; in the data active = activation above about 47%;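 also: 0% = vehicle wells and 100% = reference agonist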
# hgDAF-12 ag – H. glycines DAF-12 receptor agonists, primary screen, cell-based, luminescence, HEK293, GAL4 fusion, UAS-luciferase. Nuclear hormone receptor DAF-12 (Heterodera glycines), GAL4 fusion. HEK293 GAL4-hgDAF12 UAS-luciferase reporter, agonist luminescence; normalized to butyrate control. activation, % at 6.8 µM. 370,000 compounds, 1.8% hits. AID 687014, 2013;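 active = activation above a cutoff set at the mean of all screened compounds plus 3 SD, cut at about 10% in these data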;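 also: 0% = DMSO wells and 100% = sodium butyrate wells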
# * = called active by the depositor; x = no result shown.
SMILES,DAX1 inh-1,DAX1 inh-2,hcDAF12 agonist,ssDAF12 agonist,AHR act,hgDAF-12 ag
COc1cccc(N2CCN(c3ncnc4c3[nH]c3ccc(F)cc34)CC2C)c1 (configuration not stated),-6,-3,-8,-3,3,-17
CN(Cc1cnccn1)C(=O)C1CCC(=O)N(CCc2ccccc2)C1 (configuration not stated),1,1,-1,-1,1,-1
CC(C)c1cc(C(N)=O)c(NC(=O)c2cccc(COc3ccc(Cl)cc3)c2)s1,-5,1,4,0,-3,13*
Cc1ccnc(NC(=O)CCc2c[nH]c3ccccc23)c1,1,2,5,0,35,8
CC(=O)/C(=C/N(C)C)Sc1ccc(C)cc1,0,0,2,-1,-1,-1
COC(=O)[C@]12C[C@H](CC(=O)NCc3cccc(C(F)(F)F)c3)C(=O)N(Cc3cccc4ccccc34)C1=C[C@H](C(C)(C)C)O[C@@H]2C,x,-1,1,-1,x,-2
CCC(C)c1ccccc1NC(=O)COC(=O)C1=COCCO1 (configuration not stated),0,0,1,-1,0,3
CCCn1c(SCC(=O)c2c(C)[nH]c(C)c2C(=O)OCC)nc2ccccc21,0,-1,-3,-1,26,-1
C[C@@H]1CN([C@@H](C)CO)C(=O)CCCn2nncc2CO[C@@H]1CN(C)C(=O)Nc1ccnc(N2CCOCC2)c1,6.2*,1,0,-1,x,0
O=C(O)/C=C/C(=O)Nc1ccc(-c2ccccc2)cc1,-3,1,0,-1,6,11*
O=C(O)c1ccc(CSc2nc3ccc(N4C(=O)C5C6C=CC(C6)C5C4=O)cc3s2)cc1 (configuration not stated),0,1,0,-1,5,4
CCOc1ccc(C(C)NC(=O)c2ccc3c(c2)NC(=O)C(C)S3)cc1OCC (configuration not stated),-1,-2,1,-1,7,-2
O=C(Nc1ccccc1-c1nnn(CC(=O)N2CCOCC2)n1)c1ccc(F)cc1,-2,-1,-2,-2,-6,2
CN(C(=O)CCNC(=O)Cn1cnc2ccccc2c1=O)c1ccc(F)cc1,4.8*,0,-2,-1,0,3
Cc1ccc(S(=O)(=O)N2CCN(C(=O)COC(=O)COc3ccc(Cl)cc3)CC2)c(C)c1,4.8*,0,0,-1,x,-1
O=C(CSc1ccc2c(c1)OCCO2)Nc1ccc2c(c1)OCO2,1,x,x,x,2,x
CCc1nccn1S(=O)(=O)c1ccc(Br)cc1Br,0,-1,-1,-1,-1,-1
Cc1cccnc1NC(=S)NC(=O)/C=C/c1ccccc1,2,1,1,-1,9,12*
COc1ccc(OC)c(/C=N/NC(=O)Cc2nc3ccccc3[nH]2)c1,-2,0,2,0,57*,-2
CCOC(=O)c1ccc(NCc2nc3ccccc3n2C)cc1,2,2,4,0.9*,59*,10
Cn1cccc1C(=O)C(=O)Nc1ccccc1C(F)(F)F,4.4*,2,0,-1,0,4
CCN(CC)c1ccc([C@H]2[C@@H]3CCCC[C@]3(O)CCN2CC(=O)NCc2ccco2)cc1,4.7*,0,-2,-1,2,0
COc1ccc(/C=N/Nc2nc(-c3cccnc3)nc3ccccc23)c(OC)c1,0,0,2,-2,51*,-1
CCN(CC)C(=O)c1c(NC(=O)c2ccccc2)sc(C)c1C,-1,0,0,-1,23,0
COc1ccc(C(CNC(=O)CSc2ccc(Br)cc2C)N2CCOCC2)cc1 (configuration not stated),0,1,0,-1,3,-2
SMILES,DAX1 inh-1,DAX1 inh-2,hcDAF12 agonist,ssDAF12 agonist,AHR act,hgDAF-12 ag
CCOc1ccc(-c2nc(-c3cccnc3)no2)cc1,-1,4.5*,4,0,-4,12*
Cn1c(Cl)c(C(=O)Nc2ccccc2)c2ccccc21,-1,0,6.5*,0,41,3
Cc1nc(NC(C)C)c2cnn(CCc3ccccc3)c2n1,1,0,0,-1,59*,6
Cc1c(NC(=O)COc2cccc(Cl)c2Cl)c(=O)n(-c2ccccc2)n1C,0,1,0,-1,7,1
CCOc1cc(N2CCOCC2)c(OCC)cc1NC(=O)CN1C(=O)NC(C)(c2ccc(OC)cc2)C1=O (configuration not stated),0,1,0,0,x,1
O=C(Nc1c(F)cc(F)cc1Br)c1cccnc1,0,0,-2,-2,1,-1
CNC12CCc3cc(OC)c(OC)c(c31)-c1cc3c(cc1C2)OCO3 (configuration not stated),x,-1,1,-1,x,-2
C=CCOC(=O)Nc1c(C(=O)OC)[nH]c2ccccc12,0,0,4,0,57*,0
C=C(C)C(COc1c2occc2cc2ccc(=O)oc12)OC(C)(C)C(O)COc1c2occc2cc2ccc(=O)oc12 (configuration not stated),-2,0,0,-1,78*,-1
O=C(Cc1c(F)cccc1Cl)NNC(=O)Nc1ccc2c(c1)OCO2,0,0,-2,-1,53*,-1
O=C(c1ccccc1)c1ccc2ccccc2c1,5.3*,-1,0,-1,x,3
O=C(O)c1ccc2c(c1)N(Cc1ccc(F)cc1)C(=O)c1ccccc1S2,5.0*,1,-2,-2,0,-2
CC1CCCCN1C(=S)Nc1ccc2nc3n(c(=O)c2c1)CCCCC3 (configuration not stated),3,-1,-4,-1,-1,-1
CCn1ncc(N2CCOCC2)c(Cl)c1=O,-1,0,1,-1,1,1
CCn1c(SCC(=O)c2ccc3ccccc3c2)nnc1-c1ccco1,0,1,-1,-1,78*,-2
O=C(Cc1ccc2c(c1)OCCO2)Nc1ccc(Cl)c(S(=O)(=O)N2CCOCC2)c1,-1,1,4,-2,1,-1
Cc1ccc2cc(CCNC(=O)c3ccco3)c(=O)[nH]c2c1C,3,4.4*,6.5*,0,3,13*
Cn1cc(Br)c(C(=O)NNC(=O)c2ccccc2)n1,0,0,-2,-2,-2,0
C=CCN1C(=O)[C@H]2CCC=C[C@H]2[C@@H]1c1cccc(C)c1,-1,0,-1,0,x,0

# Screening results deposited in PubChem by The Scripps Research Institute Molecular Screening Center.
